Experiment in all cases: qHTS profiling for inhibitors of Plasmodium falciparum proliferation (AID 504749); note: nearly all actives have a fitted effect of over 60% in size
Conditions in all cases: P. falciparum in erythrocytes, SYBR Green DNA, 72 h; series mostly up to 28.7 µM

One assay concerns CP217. The method in brief:
(§1)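 P. falciparum-infected erythrocytes (0.3% parasitemia, 2.5% hematocrit final) were exposed to compounds for 72 h at 37 C in 5% CO2, then lysed with SYBR Green buffer overnight at room temperature; parasite DNA fluorescence was normalized to artemisinin and DMSO controls.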

In the next assay the test system is CP237. A digest of the protocol: as §1
Another assay deals with CP238. The method in brief:
as §1

A further assay has as its system CP247. The method in brief:
as §1

A further assay relates to CP250. The method in brief: as §1
For the next assay, the system named is CP252. The method in brief: as §1
The subject of a further assay is CP256. The method in brief:
as §1

In another assay the test system is CP260. A digest of the protocol:
as §1

The next assay relates to CP262. The method in brief:
as §1

The next assay deals with CP265. A digest of the protocol:
as §1

For the next assay, the system named is CP268. A digest of the protocol:
as §1

Another assay deals with CP269. The method in brief: as §1
The next assay concerns CP286. The method in brief: as §1
The test system of another assay is CP291. The method in brief: as §1
For the next assay, the system named is CP297. The method in brief: as §1
In the next assay the test system is CP305. A digest of the protocol: as §1
A further assay concerns CP315. The method in brief:
as §1

The test system of another assay is CP325. A digest of the protocol: as §1
The test system of a further assay is CP329. A digest of the protocol:
as §1

The subject of another assay is CP266. The method in brief:
as §1

Results filed as inconclusive are left out. Active and inactive are the calls of the source. Calls come from the whole dose curve; as a rule, active = well fitted inhibition curve with a large enough effect; inconclusive = small, poorly fitted or top-dose-only effect; inactive = flat fitted curve, though single readings scatter.
Potency is the fitted concentration of half-maximal effect.

For the molecule `Clc1ccccc1C(c1ccccc1)(c1ccccc1)n1ccnc1`, the Potency with CP217 is 631 nM (active); with CP237 it was 398 nM (active); with CP238, 794 nM (active); in the assay with CP247 it was 891 nM (active); with CP250, 1580 nM (active); in the assay on CP252 it was 891 nM (active). Besides, the Potency in the assay on CP256 was 2000 nM (active); with CP260 it was 1410 nM (active); with CP262, 1020 nM (active); in the assay with CP265 it was 708 nM (active); with CP268 it was 2280 nM (active); in the assay on CP269, 907 nM (active). Moreover, the Potency in the assay on CP286 is 1580 nM (active); with CP291 it was 2030 nM (active); with CP297 it was 455 nM (active); with CP305, 5100 nM (active); in the assay with CP315 it was 2030 nM (active); in the assay on CP325, 1810 nM (active). The Potency in the assay with CP329 is 2870 nM (active).

Regarding `Cn1c(=O)c2c(ncn2C)n(C)c1=O`, the Potency entry in the assay on CP217, in the assay on CP237, in the assay with CP238, in the assay with CP247, with CP250 and in the assay with CP252 was “inactive” each time. Moreover, the Potency entry in the assay on CP256, in the assay with CP260, in the assay on CP262, in the assay on CP265, with CP266 and with CP268 was “inactive” throughout. For the same molecule, the Potency result in the assay with CP269, in the assay on CP286, in the assay on CP291, in the assay with CP297, in the assay with CP305 and in the assay with CP315 was “inactive” in each case. Moreover, the Potency result in the assay with CP325 and in the assay with CP329 was “inactive” each time.

As for `CN(CCOc1ccc(NS(C)(=O)=O)cc1)CCc1ccc(NS(C)(=O)=O)cc1`, the Potency entry in the assay on CP217, with CP237, in the assay with CP238, with CP247, with CP250 and with CP252 was “inactive” in each case. In addition, the Potency entry in the assay with CP256, in the assay on CP260, in the assay with CP262, in the assay with CP265, in the assay with CP266 and in the assay on CP268 was “inactive” each time. Moreover, the Potency entry in the assay with CP269, in the assay on CP286, in the assay on CP291, with CP305, in the assay with CP315 and in the assay on CP325 was “inactive” each time. The Potency entry in the assay on CP329 was “inactive”.

For `NCCc1cnc[nH]1`, the Potency result with CP217, in the assay on CP237, in the assay on CP238, in the assay on CP247, with CP250 and with CP252 was “inactive” throughout. Besides, the Potency entry with CP256, with CP260, in the assay on CP262, in the assay on CP265, in the assay with CP266 and in the assay on CP268 was “inactive” in each case. Further, the Potency entry in the assay on CP269, with CP286, with CP291, in the assay on CP297, with CP305 and with CP315 was “inactive” in each case. Further, the Potency entry in the assay on CP325 and in the assay with CP329 was “inactive” in each case.

For the molecule `Clc1ccc2nsnc2c1NC1=NCCN1`, the Potency entry in the assay on CP217, in the assay on CP237, with CP238, in the assay with CP247, in the assay with CP250 and with CP252 was “inactive” throughout. In addition, the Potency entry in the assay with CP256, in the assay on CP260, with CP262, with CP265, with CP266 and in the assay with CP268 was “inactive” throughout. Besides, the Potency entry with CP269, with CP286, in the assay with CP291, in the assay on CP297, with CP305 and with CP315 was “inactive” in each case. Besides, the Potency entry in the assay with CP325 and in the assay on CP329 was “inactive” in each case.

`CCOC(=O)c1ncn2c1CN(C)C(=O)c1cc(F)ccc1-2`: the Potency entry in the assay on CP217, in the assay on CP237, in the assay on CP238, in the assay with CP247, in the assay on CP250 and with CP252 was “inactive” throughout. The Potency entry in the assay on CP256, with CP260, in the assay on CP262, in the assay on CP265, in the assay on CP268 and in the assay with CP269 was “inactive” each time. Moreover, the Potency entry in the assay on CP286, in the assay on CP291, in the assay with CP297, with CP305, in the assay on CP315 and in the assay on CP325 was “inactive” throughout. Also, in the assay with CP329, the Potency result was “inactive”.

Regarding `COc1ccccc1OCC(O)CN1CCN(CC(=O)Nc2c(C)cccc2C)CC1` (configuration not stated), the Potency result with CP217, in the assay with CP237, in the assay on CP238, with CP247, with CP250 and in the assay with CP252 was “inactive” each time. Moreover, the Potency result in the assay on CP256, with CP260, in the assay with CP262, in the assay with CP265, with CP266 and in the assay with CP268 was “inactive” each time. Besides, the Potency entry in the assay on CP269, with CP286, in the assay with CP291, in the assay with CP297, with CP305 and in the assay with CP315 was “inactive” in each case. Further, the Potency result with CP325 and in the assay with CP329 was “inactive” in each case.

On to `Nc1nnc(-c2cccc(Cl)c2Cl)c(N)n1`, for which the Potency result in the assay with CP217, with CP237, in the assay on CP238, with CP247, with CP250 and in the assay on CP252 was “inactive” throughout. For the same molecule, the Potency result with CP256, in the assay on CP260, in the assay on CP262, in the assay on CP265, in the assay on CP266 and in the assay with CP268 was “inactive” throughout. Moreover, the Potency result in the assay with CP269, with CP286, in the assay on CP291, in the assay with CP297, in the assay on CP305 and in the assay on CP315 was “inactive” in each case. In addition, the Potency entry in the assay on CP325 and with CP329 was “inactive” in each case.

`CCCNCC(O)COc1ccccc1C(=O)CCc1ccccc1` (configuration not stated): the Potency with CP217 is 891 nM (active); in the assay on CP237 it was 447 nM (active); in the assay with CP238 it was 1000 nM (active); in the assay on CP247 it was 1000 nM (active); in the assay with CP250, 1000 nM (active); with CP252, 631 nM (active). For the same molecule, the Potency with CP256 is 1000 nM (active); in the assay on CP260, 891 nM (active); in the assay with CP262, 4780 nM (active); in the assay with CP265 it was 355 nM (active); with CP266, 10700 nM (active); in the assay with CP268 it was 4260 nM (active). The Potency with CP269 was 3790 nM (active); in the assay on CP286, 1580 nM (active); with CP291, 4260 nM (active); in the assay with CP297, 3790 nM (active); in the assay on CP305, 4260 nM (active); in the assay on CP315, 4780 nM (active). In addition, the results for the Potency with CP325 and in the assay with CP329 were 4260 nM (active) and 6750 nM (active), respectively.

Take `NCCCCCC(=O)O`: the Potency entry with CP217, in the assay on CP237, with CP238, with CP247, in the assay on CP250 and in the assay with CP252 was “inactive” throughout. Further, the Potency entry in the assay on CP256, with CP260, with CP262, with CP265, in the assay with CP266 and in the assay on CP268 was “inactive” throughout. Also, the Potency entry with CP269, in the assay on CP286, in the assay on CP291, with CP297, with CP305 and in the assay on CP315 was “inactive” throughout. In addition, the Potency entry with CP325 and with CP329 was “inactive” in each case.

Consider `CC(CCc1ccc(O)cc1)NCCc1ccc(O)c(O)c1` (configuration not stated), for which the Potency result with CP217, in the assay with CP237, in the assay on CP238, with CP247, in the assay on CP250 and in the assay with CP252 was “inactive” throughout. Besides, the Potency result with CP256, in the assay on CP260, with CP262, in the assay on CP265, in the assay on CP266 and in the assay with CP268 was “inactive” each time. The Potency result with CP269, in the assay with CP286, in the assay on CP291, with CP297, with CP305 and with CP315 was “inactive” each time. For the same molecule, the Potency entry with CP325 and with CP329 was “inactive” in each case.

On to `NS(=O)(=O)c1cc2c(cc1Cl)NCNS2(=O)=O`, for which the Potency result in the assay on CP217, in the assay on CP237, with CP238, in the assay with CP247, in the assay with CP250 and in the assay on CP252 was “inactive” each time. Moreover, the Potency result with CP256, in the assay with CP260, in the assay on CP262, in the assay with CP265, with CP266 and with CP268 was “inactive” each time. For the same molecule, the Potency result in the assay with CP269, in the assay on CP286, with CP291, in the assay on CP297, in the assay with CP305 and with CP315 was “inactive” in each case. The Potency result in the assay on CP325 and in the assay on CP329 was “inactive” throughout.

As for `CN1C(C(=O)Nc2ccccn2)=C(O)c2ccccc2S1(=O)=O`, the Potency result with CP217, with CP237, in the assay on CP238, with CP247, with CP250 and in the assay with CP252 was “inactive” in each case. For the same molecule, the Potency result in the assay with CP256, with CP260, in the assay with CP262, in the assay with CP265, with CP266 and in the assay with CP268 was “inactive” each time. In addition, the Potency result in the assay on CP269, with CP286, in the assay on CP291, with CP297, in the assay on CP305 and with CP315 was “inactive” throughout. Moreover, the Potency entry with CP325 and in the assay with CP329 was “inactive” in each case.

The values above are taken from PubChem BioAssay (NCATS).
